This is an account of results in PubChem BioAssay (NCATS).

Experiment [1] is described as follows: AP1 Signaling Pathway (AID 357). Note: % is set by controls: 0 for no effect and ±100 for the full control effect. Particulars: ME-180 AP-1-bla reporter, EGF-induced, beta-lactamase ratio, 5 h; at 17.2 µM (top of the series) unless noted. Put shortly:
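ME-180 cells with beta-lactamase reporter under AP-1 response element, stimulated with EC50 EGF; compounds tested in titration series, 5 h at 37 °C. CCF4 substrate added 2.5 h at room temperature; 460/530 nm emission ratio gave %activity and AC50.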

Experiment [2] in a line: NFAT Signaling Pathway (AID 444).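 Note: carbachol stimulus at about its EC50 of 1 µM final; % is set by controls: 0 for no effect and ±100 for the full control effect.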 The following applies: Jurkat NFAT-bla M1, carbachol, beta-lactamase ratio, 5 h; at 17.2 µM (top of the series) unless noted. In outline:
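Jurkat cells carrying an NFAT-driven β-lactamase reporter and co-transfected muscarinic M1 receptor were treated with compound plus carbachol (1 uM final, an EC50 level) for 5 h at 37 °C. CCF4 loading followed for 1 h at RT; 460/530 nm ratio gave %activity.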

Experiment [3] deals with Glucocorticoid receptor (Homo sapiens) (UniProt P04150). Briefly: GR-GFP Redistribution (AID 450;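 active = compounds whose dose series gives a full or clear partial fitted curve of increased nuclear translocation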; note: potency is the fitted concentration of half-maximal effect). The following applies: U2OS GR-GFP nuclear translocation, laser cytometry, 2 h; series mostly up to 20.6 µM.
A short description of experiment [4]: qHTS Assay for Identification of Small Molecule Agonists for Hypoxia Response Element Signaling Pathway (AID 914; active = well fitted activation curve with a large enough effect in the signal ratio, with a control signal flat, not every such curve was filed as active; the % refers to the signal ratio; note: potency is the fitted concentration of half-maximal effect; for activation: % of control where 0% means no effect). Particulars: ME-180 HRE-bla reporter, beta-lactamase ratio, CoCl2, 17 h; activation: hits give high values. In outline: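 ME-180 cells carrying an HRE-driven beta-lactamase reporter were treated with compounds in a titration series plus an EC50 level of CoCl2 for 17 h at 37 degrees Celsius; CCF4 readout as the 460nm/530nm ratio gave AC50 values.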

Experiment [5] is described as follows: Stat Signaling Pathway (AID 446).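 Note: ME-180 cervical cancer cells given 40 pM IL-6 alongside compound; SIE-controlled beta-lactamase reporter measured as 460/530 nm FRET emission ratio; % is set by controls: 0 for no effect and ±100 for the full control effect.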 Particulars: ME-180 (cervical carcinoma) SIE beta-lactamase reporter, IL-6 stimulated, 5 h; at 17.2 µM (top of the series) unless noted. In outline:
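ME-180 SIE-bla cells; overnight plating; cpd + IL-6 40 pM, 5 h, 37 C; LiveBLAzer 2.5 h RT; 460/530 nm emission ratio. Normalized to 300 pM IL-6 and 125 nM JAK inhibitor controls.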

A number with no mark means an inactive call. Inconclusive results are not listed. Calls of active or inactive are those of the source. Unless noted, calls come from the whole dose curve; as a rule, active = well fitted curve in either direction with a large enough effect (not every such curve was filed as active); inconclusive = small, poorly fitted or top-dose-only effect, or another doubt; inactive = flat fitted curve, though single readings scatter.

Chain of Glucocorticoid receptor (Homo sapiens) (P04150 whole entry, looked up): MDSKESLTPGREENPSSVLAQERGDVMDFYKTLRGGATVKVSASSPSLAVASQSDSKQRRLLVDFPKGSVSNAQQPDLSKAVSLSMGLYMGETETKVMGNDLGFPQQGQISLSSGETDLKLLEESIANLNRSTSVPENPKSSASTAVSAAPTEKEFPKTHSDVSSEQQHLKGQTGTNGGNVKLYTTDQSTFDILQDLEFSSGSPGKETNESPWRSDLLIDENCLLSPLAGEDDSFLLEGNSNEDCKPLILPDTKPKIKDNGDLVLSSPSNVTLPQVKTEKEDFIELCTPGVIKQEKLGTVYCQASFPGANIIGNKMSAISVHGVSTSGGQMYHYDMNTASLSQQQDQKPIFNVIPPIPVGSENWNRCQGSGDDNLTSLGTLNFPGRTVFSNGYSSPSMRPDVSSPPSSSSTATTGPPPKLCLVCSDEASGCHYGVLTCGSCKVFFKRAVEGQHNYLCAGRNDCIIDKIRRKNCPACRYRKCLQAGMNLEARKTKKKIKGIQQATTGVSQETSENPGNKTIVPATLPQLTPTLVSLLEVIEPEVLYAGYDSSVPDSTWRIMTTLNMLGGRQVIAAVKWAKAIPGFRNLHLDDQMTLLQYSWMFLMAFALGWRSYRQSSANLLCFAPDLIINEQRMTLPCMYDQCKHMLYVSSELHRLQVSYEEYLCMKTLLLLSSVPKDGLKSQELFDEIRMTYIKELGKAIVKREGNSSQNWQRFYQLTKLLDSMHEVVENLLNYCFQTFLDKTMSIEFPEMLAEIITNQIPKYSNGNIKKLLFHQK

Consider `CC1(C)Cc2c(C#N)c(NCC3CCCO3)nc(-c3ccco3)c2CO1` (stereo unspecified), for which the figures for the activity change, negative = inhibition in experiment [1] and in experiment [2] were -9.98% and 5.63%, respectively. Besides, the Potency in experiment [3] is greater than 20.6 µM. Further, the activation in experiment [4] was 25.9%.

In the case of `COc1ccc(CCCNC(=O)CC#N)cc1OC`, the activity change, negative = inhibition is 13.8% in experiment [1] and -4.61% in experiment [2]. Further, in experiment [3], the Potency is greater than 20.6 µM. Also, the activation in experiment [4] is 5.59%.

Consider `c1ccc2c(c1)CCOC2CNCCCN1CCCCC1` (stereo unspecified), for which the activity change, negative = inhibition in experiment [1] is -0.837%. Further, in experiment [5], the activity, negative = inhibition was 2.31%. Moreover, in experiment [3], the Potency is greater than 20.6 µM.

Regarding `Cc1cc(=O)oc(C)c1C(=O)Nc1cccc2nonc12`, the activity change, negative = inhibition in experiment [1] was -1.38%; in experiment [2], 11.1%. The Potency in experiment [3] was greater than 20.6 µM. The activation in experiment [4] is 1.4%.

For `CC(C)c1nc(NCCN2CCOCC2)c(C#N)c2c1COC(C)(C)C2`, in experiment [1], the activity change, negative = inhibition was -27%. Moreover, in experiment [5], the activity, negative = inhibition is -1.06%. Further, the Potency in experiment [3] was greater than 20.6 µM.

For `Cc1c(/C(O)=C2\C(=O)C(=O)N(CCCN(C)C)C2c2ccccc2)cnn1-c1ccccc1` (stereo unspecified), the activity change, negative = inhibition in experiment [1] was -3.19%. In experiment [5], the activity, negative = inhibition was 0.518%. The Potency in experiment [3] is greater than 20.6 µM.

On to `CCOc1ccccc1N1CCN(c2nc3ccccc3nc2C(C#N)C(=O)OC(C)C)CC1` (stereo unspecified), for which the activity change, negative = inhibition in experiment [1] is 16.5%. For the same molecule, the activity, negative = inhibition in experiment [5] was -13.8%. Also, the Potency in experiment [3] is greater than 20.6 µM.

Take `CCOC(=O)C(C)Sc1nc(-c2cccs2)ccc1C#N` (stereo unspecified): in experiment [1], the activity change, negative = inhibition is 7.21%. Besides, the activity, negative = inhibition in experiment [5] was -3.63%. In addition, the Potency in experiment [3] is greater than 20.6 µM.

For `Cc1cc(=O)oc2c(CN3CCC(C)CC3)c(O)c(Cl)cc12`, the activity change, negative = inhibition in experiment [1] is 22.4%. Moreover, in experiment [5], the activity, negative = inhibition is 7.86%. Also, the Potency in experiment [3] was greater than 20.6 µM.

Take `CCOc1cccc(-c2nnc3sc(-c4cc(OC)c(OC)c(OC)c4)nn23)c1`: the activity change, negative = inhibition in experiment [1] is 3.58%. In addition, in experiment [5], the activity, negative = inhibition is -10.4%. Moreover, in experiment [3], the Potency was greater than 20.6 µM.

`COC(=O)c1ccc(CSc2ncnc3c2sc2nc(N4CCOCC4)c4c(c23)CCCC4)o1`: in experiment [1], the activity change, negative = inhibition is 20.1%. For the same molecule, in experiment [5], the activity, negative = inhibition was 25.6%. For the same molecule, in experiment [3], the Potency was greater than 20.6 µM.

Consider `CC(NC(=O)OC(C)(C)C)C(=O)Oc1ccc2ccc(=O)oc2c1` (stereo unspecified), for which the activity change, negative = inhibition in experiment [1] was 24.1%. Moreover, the activity, negative = inhibition in experiment [5] is 10.7%. Moreover, in experiment [3], the Potency was greater than 20.6 µM.

Take `COCCCn1cnc2c(c1=O)c1nc3ccccc3nc1n2CCc1ccccc1`: the activity change, negative = inhibition in experiment [1] was -15.7%. Moreover, the activity, negative = inhibition in experiment [5] was -9.66%.

As to `CCOC(=O)C1CCN(c2nc3ccccc3nc2C(C#N)C(=O)OCCOC)CC1` (stereo unspecified), in experiment [1], the activity change, negative = inhibition was -17.6%. The activity, negative = inhibition in experiment [5] is -9.08%. For the same molecule, the Potency in experiment [3] is greater than 20.6 µM.

On to `Cc1cc(C)n(C2CCCCC2OC(=O)c2ccccc2)n1` (stereo unspecified), for which, in experiment [1], the activity change, negative = inhibition was 7.47%. In experiment [5], the activity, negative = inhibition was 3.83%.

Take `CC[C@H]1OC(=O)C[C@@H](O)[C@H](C)[C@@H](O[C@@H]2O[C@H](C)C[C@H](N(C)C)[C@H]2O)[C@@H](CC=O)C[C@@H](C)C(=O)C=C[C@]2(C)O[C@H]2[C@@H]1C`: the activity change, negative = inhibition in experiment [1] is 1.65%. Besides, the activity, negative = inhibition in experiment [5] was 1.05%.

As to `CCc1nc2sc3c(c2c(=O)o1)CCCC3`, in experiment [1], the activity change, negative = inhibition was -11.3%. Also, in experiment [5], the activity, negative = inhibition was 3.67%. Further, in experiment [3], the Potency is greater than 20.6 µM.

In the case of `CCOC(=O)c1ccc(N2C(=O)CC(Sc3nnc(C)s3)C2=O)cc1` (stereo unspecified), the activity change, negative = inhibition in experiment [1] is 6.1%. Moreover, the activity, negative = inhibition in experiment [5] is 1.82%. The Potency in experiment [3] is greater than 20.6 µM.

Regarding `CN(CCOC(=O)c1cccc(Br)c1)C(C)(C)C`, the activity change, negative = inhibition in experiment [1] is 9.82%. Moreover, in experiment [5], the activity, negative = inhibition is 7.11%. Also, the Potency in experiment [3] is greater than 20.6 µM.

Turning to `CCCCSc1nnc2n(CCc3ccccc3)c(=O)c3c4c(sc3n12)COC(C)(C)C4`, the activity change, negative = inhibition in experiment [1] is -9.1%. For the same molecule, the activity, negative = inhibition in experiment [5] is -12.7%.

Take `CCCCc1c(C)c2ccc(OCC(C)=O)cc2oc1=O`: the activity change, negative = inhibition in experiment [1] is -16.2%. Further, the activity, negative = inhibition in experiment [5] was -0.63%. The Potency in experiment [3] is greater than 20.6 µM.

For `CCCCN(CCCC)C(=O)CSc1nnc2n(C)c(=O)c3c4c(sc3n12)CCCC4`, the activity change, negative = inhibition in experiment [1] is -8.91%. Further, the activity, negative = inhibition in experiment [5] is -16.8%. In experiment [3], the Potency was greater than 20.6 µM.

For the molecule `COc1ccc(S(=O)(=O)N2CCC(N3CCCCC3)CC2)cc1`, the activity change, negative = inhibition in experiment [1] was 7.98%. In addition, the activity, negative = inhibition in experiment [5] was 6.94%. In addition, the Potency in experiment [3] is greater than 20.6 µM.

Turning to `CC1CCc2cc(F)cc3c(O)c(C(=O)NCc4ccco4)c(=O)n1c23` (stereo unspecified), the activity change, negative = inhibition in experiment [1] was -28.9%. Also, the activity, negative = inhibition in experiment [5] was -2.44%. Also, the Potency in experiment [3] was greater than 20.6 µM.

As for `C=C1c2cc(OC)ccc2NC(=O)N1CC`, the activity change, negative = inhibition in experiment [1] is 13.3%. Further, in experiment [5], the activity, negative = inhibition was 1.02%. The Potency in experiment [3] is greater than 20.6 µM.

In the case of `CC1(C)Cc2c(sc(NC(=O)c3ccc(Br)o3)c2C#N)CO1`, the activity change, negative = inhibition in experiment [1] is -3.32%. For the same molecule, the activity, negative = inhibition in experiment [5] is -9.34%. The Potency in experiment [3] was greater than 20.6 µM.

For the molecule `CCN1CCc2c(C#N)c(N3CCOCC3)nc(NCc3ccccc3)c2C1`, the activity change, negative = inhibition in experiment [1] was 1.6%. Moreover, the activity, negative = inhibition in experiment [5] was 1.47%.

On to `COc1ccccc1-c1nnc2n1N=C(c1ccc(O)c(O)c1)CS2`, for which the activity change, negative = inhibition in experiment [1] was 10.7%. Further, the activity, negative = inhibition in experiment [5] is -15.4%.

Take `CCOC(=O)C1=C(CSc2nc3c(cc2C#N)CCC3)OC(N)=C(C#N)C1c1ccccc1` (stereo unspecified): in experiment [1], the activity change, negative = inhibition is 0.107%. Moreover, the activity, negative = inhibition in experiment [5] was -16.4%. For the same molecule, the Potency in experiment [3] was greater than 20.6 µM.

Regarding `COc1ccccc1NC(=O)C1=C(C)NC(SCC(=O)c2ccc(C)cc2)=C(C#N)C1c1ccco1` (stereo unspecified), in experiment [1], the activity change, negative = inhibition is -8.91%. The activity, negative = inhibition in experiment [5] was -6.63%. Besides, the Potency in experiment [3] is greater than 20.6 µM.

As for `CCCSc1nnc2n(C)c(=O)c3c4c(sc3n12)CCC4`, the activity change, negative = inhibition in experiment [1] was -1.82%. Besides, the activity, negative = inhibition in experiment [5] is -5.35%. Moreover, the Potency in experiment [3] is greater than 20.6 µM.

`CCCOc1cc(CN2CCCCC2)cc(C(C)=O)c1`: in experiment [1], the activity change, negative = inhibition was 27.9%. In addition, the activity, negative = inhibition in experiment [5] was 7.32%. The Potency in experiment [3] was greater than 20.6 µM.

On to `COc1ccc(CSc2nnc3n(C)c(=O)c4c5c(sc4n23)CCCC5)cc1`, for which the activity change, negative = inhibition in experiment [1] was -2.6%. The activity, negative = inhibition in experiment [5] was 0.924%.

For `CCOC(=O)C(O)(C1C(=O)CC(C)(C)CC1=O)C(F)(F)F` (stereo unspecified), the activity change, negative = inhibition was 10.7% in experiment [1] and 7.75% in experiment [2]. For the same molecule, the Potency in experiment [4] was 10 µM (active).

With `CCCCOC(=O)C(C)c1c(C)[nH]c(=S)[nH]c1=O` (stereo unspecified), in experiment [1], the activity change, negative = inhibition is 7.17%. Also, the activity, negative = inhibition in experiment [5] was -3.5%. The Potency in experiment [3] was greater than 20.6 µM.
